Where “and” joins values, the source holds several entries; their conditions need not be identical. Equal entries are not always repeated. Records with an inconclusive call do not appear. Calls of active or inactive are those of the source. Unless noted, the call rests on the fitted dose curve; in most records, active means well fitted curve in the direction sought with a large enough effect; inconclusive means small, poorly fitted or top-dose-only effect, or another doubt; inactive means no such curve, though single readings can be large; an effect the other way counts as inactive or inconclusive.
Columns and labels:
[1] = molecular target: Metallo-beta-lactamase type 2 (Klebsiella pneumoniae) (UniProt C7C422); experiment: qHTS to identify inhibitors of the New Delhi Metallo-beta-lactamase (NDM): assay validation screen against the NCATS LOPAC Collection (AID 1794843); conditions: NDM-1 enzyme, nitrocefin hydrolysis, absorbance 485 nm; series mostly up to 38.4 µM;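 further: nitrocefin turnover by NDM-1 measured as 485 nm absorbance at plateau; on the % scale 0 is the no-effect control and ±100 the full control effect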
Chain of Metallo-beta-lactamase type 2 (Klebsiella pneumoniae) (C7C422 whole entry, looked up): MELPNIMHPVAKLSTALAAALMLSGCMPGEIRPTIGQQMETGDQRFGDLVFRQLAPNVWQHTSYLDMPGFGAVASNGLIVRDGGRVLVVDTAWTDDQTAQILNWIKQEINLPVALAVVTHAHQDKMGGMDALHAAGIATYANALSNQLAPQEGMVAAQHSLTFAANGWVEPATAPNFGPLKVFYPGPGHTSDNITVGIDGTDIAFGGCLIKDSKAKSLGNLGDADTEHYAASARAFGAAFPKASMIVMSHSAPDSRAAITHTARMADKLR
Summary of the method: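 Nitrocefin hydrolysis (50 uM substrate stock) by NDM-1, 2 nM final, was followed by 485 nm absorbance after compound preincubation; buffer was 50 mM HEPES pH 7.0, 1 uM ZnSO4, 0.01% Tween20.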

[2] = qHTS profiling for inhibitors of Plasmodium falciparum proliferation (AID 504749); further: nearly all actives have a fitted effect of over 60% in size; further: potency means the concentration at half of the fitted maximal effect;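 on activity, negative = inhibition: 0% = DMSO vehicle and full inhibition = artemisinin control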; conditions: P. falciparum in erythrocytes, SYBR Green DNA, 72 h
Summary of the method: (§1)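 Each compound contacts P. falciparum-infected red blood cells for 72 h at 37 C; lysis buffer (Tris, EDTA, saponin, Triton X, SYBR Green I) is added and fluorescence measured next morning; values normalized to controls.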

3D7 = experiment: as above; conditions: P. falciparum in erythrocytes, SYBR Green DNA, 72 h; series mostly up to 28.7 µM
Summary of the method: as §1

7G8 = experiment: as above; conditions: P. falciparum in erythrocytes, SYBR Green DNA, 72 h; series mostly up to 28.7 µM
Summary of the method: as §1

AA1029 = experiment: as above; conditions: P. falciparum in erythrocytes, SYBR Green DNA, 72 h; series mostly up to 28.7 µM
Summary of the method: as §1

ATS189 = experiment: as above; conditions: P. falciparum in erythrocytes, SYBR Green DNA, 72 h; series mostly up to 28.7 µM
Summary of the method: as §1

ATS95 = experiment: as above; conditions: P. falciparum in erythrocytes, SYBR Green DNA, 72 h; series mostly up to 28.7 µM
Summary of the method: as §1

C2A = experiment: as above; conditions: P. falciparum in erythrocytes, SYBR Green DNA, 72 h; series mostly up to 28.7 µM
Summary of the method: as §1

[3] = molecular target: Phospholipid hydroperoxide glutathione peroxidase GPX4 (Homo sapiens) (UniProt P36969); experiment: Primary qHTS Assay for Inhibitors of Recombinant Selenoprotein Glutathione Peroxidase 4 (GPX4) (AID 1845192); conditions: recombinant GPX4, GR-coupled NADPH fluorescence, 15 min; series mostly up to 50 µM; further: nearly all actives have a fitted effect of over 65% in size
Chain of Phospholipid hydroperoxide glutathione peroxidase GPX4 (Homo sapiens) (P36969 whole entry, looked up): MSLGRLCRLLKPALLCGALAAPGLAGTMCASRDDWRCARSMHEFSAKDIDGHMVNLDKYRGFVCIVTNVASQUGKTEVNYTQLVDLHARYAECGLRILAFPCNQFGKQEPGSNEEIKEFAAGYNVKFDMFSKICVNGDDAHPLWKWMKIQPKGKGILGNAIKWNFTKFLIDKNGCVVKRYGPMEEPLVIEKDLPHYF
Summary of the method: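 Steps: GPX4 plus compound, 30 min RT; add GR/GSH/NADPH master mix; start with cumene hydroperoxide; read 340/450 nm fluorescence at 0 and 15 min. Finals were 200 nM GPX4, 1 mM GSH, 0.5 mM CHP, 0.5 mM NADPH, 100 nM GR.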

AS120 = experiment: qHTS profiling for inhibitors of Plasmodium falciparum proliferation (AID 504749); further: nearly all actives have a fitted effect of over 60% in size; further: potency means the concentration at half of the fitted maximal effect;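 on activity, negative = inhibition: 0% = DMSO vehicle and full inhibition = artemisinin control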; conditions: P. falciparum in erythrocytes, SYBR Green DNA, 72 h; series mostly up to 28.7 µM
Summary of the method: as §1

[4] = molecular target: Glutathione peroxidase 1 (Homo sapiens) (UniProt P07203); experiment: Primary qHTS Assay for Inhibitors of Recombinant Selenoprotein Glutathione Peroxidase 1 (GPX1) (AID 1845191); conditions: recombinant GPX1, GR-coupled NADPH fluorescence, 15 min; series mostly up to 48.8 µM; further: nearly all actives have a fitted effect of over 65% in size; on activity, negative = inhibition: on the % scale 0 is the no-effect control and ±100 the full control effect
Chain of Glutathione peroxidase 1 (Homo sapiens) (P07203 whole entry, looked up): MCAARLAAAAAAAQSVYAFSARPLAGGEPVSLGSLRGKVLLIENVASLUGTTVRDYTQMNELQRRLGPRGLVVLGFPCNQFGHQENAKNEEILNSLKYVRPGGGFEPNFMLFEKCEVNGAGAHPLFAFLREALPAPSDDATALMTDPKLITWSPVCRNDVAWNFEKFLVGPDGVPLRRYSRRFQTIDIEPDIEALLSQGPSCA
Summary of the method: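 GR-coupled readout: NADPH consumption tracked by fluorescence, ex 340/em 450 nm, at t=0 and after 15 min at RT. Final mix 10 nM GPX1, 1 mM GSH, 0.5 mM CHP, 0.5 mM NADPH, 100 nM GR, 0.01% BSA, following 30 min enzyme–compound preincubation.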

[5] = molecular target: Luciferin 4-monooxygenase (Photinus pyralis) (UniProt P08659); experiment: Primary firefly luciferase (FLuc) qHTS assay for identification of artifact compounds. (AID 1845220); conditions: purified firefly luciferase, luminescence, 5 min; series mostly up to 54.1 µM;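 further: plate controls were DMSO vehicle for no effect and no enzyme for full effect; nearly all actives have a fitted effect of over 60% in size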
Summary of the method: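 D-luciferin and ATP (10 uM each, final) in Tris acetate buffer pH 7.6 were incubated with compounds for 15 min at room temperature. The reaction was started with 10 nM Photinus pyralis luciferase and luminescence read after 5 min. Percent inhibition was fitted to a 4-parameter Hill equation.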

[6] = system: Nanoluciferase (engineered Oplophorus gracilirostris luciferase); experiment: Primary Nanoluciferase (NLuc) qHTS assay for identification of artifact compounds. (AID 1845222); conditions: NLuc-conditioned medium, Nano-Glo luminescence, 5 min; series mostly up to 54.1 µM;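 further: 0% = DMSO and -100% = no enzyme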
Summary of the method: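 Diluted conditioned medium from NLuc-expressing S16 cells treated with compounds for 15 min at room temperature, then Nano-Glo substrate added; luminescence read after 5 min. Percent inhibition versus no-enzyme and DMSO controls fitted to 4-parameter Hill equation.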

[7] = qHTS drug screen for cell cycle checkpoint inhibitors in PARPi-resistant BRCA-mutant ovarian cancer cell lines. (AID 1963452; calls by dose curve); conditions: PEO1/OlaR viability, CellTiter-Glo luminescence, 96 h, stronger effect = lower value
Summary of the method: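 PEO1, PEO4 and PEO1/OlaR ovarian cancer cells, 600 per well, exposed 96 h at 37C to a dilution series. Viability read by CellTiter-Glo luminescence, normalized to DMSO and empty wells; activity summarized as Z-AUC.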

[8] = at 28.7 µM (top of the series), parasite line A
[9] = at 28.7 µM (top of the series), parasite line B
[10] = measured here: PEO1 parental Z-AUC

CC1=NS(=O)(=O)c2cc(Cl)ccc2N1
inactive: Potency [1] | activity, negative = inhibition [2, 8] -21.1% | Potency (3D7) | Potency (7G8) | Potency (AA1029) | Potency (ATS189) | Potency (ATS95) | Potency (C2A)

OC(CCN1CCCCC1)(c1ccccc1)C1CCCCC1 (stereo not given)
active: Potency (7G8) 8.91 µM
inactive: Potency [1] | outcome [3] | activity, negative = inhibition [2, 8] -22% | activity, negative = inhibition [2, 9] -4.19% | Potency (3D7) | Potency (ATS189) | Potency (C2A)

CCCNC(C)C(=O)Nc1ccccc1C (stereo not given)
inactive: Potency [1] | outcome [3]

C[N+](C)(C)CCCCCCCCCC[N+](C)(C)C
active: Potency ([2]; parasite line A) 3.98 µM | Potency ([2]; parasite line B) 1.58 µM | Potency (3D7) 5.62 µM | Potency (7G8) 5.01 µM | Potency (AA1029) 5.62 µM | Potency (AS120) 3.16 µM | Potency (ATS189) 4.47 µM | Potency (ATS95) 3.16 µM | Potency (C2A) 5.62 µM
inactive: Potency [1]

COC(=O)C1=C(C)NC(C)=C(C(=O)OC(C)(C)CN(C)CCC(c2ccccc2)c2ccccc2)C1c1cccc([N+](=O)[O-])c1 (stereo not given)
inactive: Potency [1] | outcome [3]
active: Potency ([2]; parasite line A) 2 µM | Potency ([2]; parasite line B) 2 µM | Potency (3D7) 2.51 µM | Potency (7G8) 2 µM | Potency (AA1029) 2.51 µM | Potency (AS120) 2 µM | Potency (ATS189) 2 µM | Potency (ATS95) 3.55 µM | Potency (C2A) 4.47 µM

Cc1ccc(/C(=C\CN2CCCC2)c2ccccn2)cc1
inactive: Potency [4] | outcome [3]

CN(C)CCCN1c2ccccc2Sc2ccccc21
inactive: Potency [1] | activity, negative = inhibition ([2]; at 12.8 µM (top of the series), parasite line A) 8.14% | activity, negative = inhibition ([2]; at 12.8 µM (top of the series), parasite line B) 20.7% | Potency (3D7)
active: Potency (7G8) 3.16 µM | Potency (AA1029) 3.16 µM

O=C1NCN(c2ccccc2)C12CCN(CCCC(c1ccc(F)cc1)c1ccc(F)cc1)CC2
active: Potency ([2]; parasite line A) 3.16 µM | Potency ([2]; parasite line B) 7.94 µM | Potency (3D7) 3.55 µM | Potency (7G8) 3.16 µM | Potency (AA1029) 5.01 µM | Potency (AS120) 4.47 µM | Potency (ATS189) 10 µM | Potency (ATS95) 8.91 µM | Potency (C2A) 7.08 µM
inactive: Potency [1]

CN1CCN(CC(=O)N2c3ccccc3C(=O)Nc3cccnc32)CC1
inactive: Potency [4] | activity, negative = inhibition [2, 8] -7.56% | activity, negative = inhibition [2, 9] -8.28% | Potency (3D7) | Potency (7G8) | Potency (AA1029) | Potency (AS120) | Potency (ATS189) | Potency (ATS95) | Potency (C2A)

O=C(O)CP(=O)(O)O
inactive: Potency [4] | outcome [3] | activity, negative = inhibition [2, 8] 3.45% | activity, negative = inhibition [2, 9] -17.2% | Potency (3D7) | Potency (7G8) | Potency (AA1029) | Potency (AS120) | Potency (ATS189) | Potency (ATS95) | Potency (C2A)

NS(=O)(=O)c1cc2c(cc1Cl)NC(C1CC3C=CC1C3)NS2(=O)=O (stereo not given)
inactive: Potency [1] | outcome [3] | activity, negative = inhibition [2, 8] 2.38% | activity, negative = inhibition [2, 9] -3.16% | Potency (3D7) | Potency (7G8) | Potency (AA1029) | Potency (AS120) | Potency (ATS189) | Potency (ATS95) | Potency (C2A)

NC(=O)N1c2ccccc2C=Cc2ccccc21
inactive: Potency [1] | outcome [3] | activity, negative = inhibition [2, 8] -22.9% | activity, negative = inhibition [2, 9] -3.8% | Potency (3D7) | Potency (7G8) | Potency (AA1029) | Potency (AS120) | Potency (ATS189) | Potency (ATS95) | Potency (C2A)

CNCCC(Oc1ccccc1OC)c1ccccc1 (stereo not given)
inactive: Potency [1] | outcome [3] | activity, negative = inhibition [2, 8] 3.02% | activity, negative = inhibition [2, 9] -7.17% | Potency (3D7) | Potency (C2A)
active: Potency (7G8) 4.47 µM | Potency (AA1029) 10 µM

COC(=O)[C@H]1[C@H]2C[C@@H]3c4[nH]c5cc(OC)ccc5c4CCN3C[C@H]2C[C@@H](OC(=O)c2cc(OC)c(OC)c(OC)c2)[C@@H]1OC
inactive: Potency [1] | outcome [3] | outcome [5] | outcome [6]
active: Potency ([2]; parasite line A) 11.2 µM | Potency ([2]; parasite line B) 11.2 µM | Potency (3D7) 8.91 µM | Potency (7G8) 1.41 µM | Potency (AA1029) 8.91 µM | Potency (AS120) 4.47 µM | Potency (ATS189) 11.2 µM | Potency (ATS95) 11.2 µM | Potency (C2A) 11.2 µM

NC(=O)c1ncn([C@@H]2O[C@H](CO)[C@@H](O)[C@H]2O)c1O
inactive: Potency [1] | outcome [3] | Z-AUC [7] 1.15 and 0.284 | activity, negative = inhibition [2, 8] 9.25% | activity, negative = inhibition [2, 9] 1.87% | Potency (3D7) | Potency (7G8) | Potency (AA1029) | Potency (AS120) | Potency (ATS189) | Potency (ATS95) | Potency (C2A)
0.935 and 0.686: Z-AUC [7, 10]
1.08 and 0.519: Z-AUC ([7]; measured here: PEO4 Z-AUC)

CC(C)(C)c1ccc(C(=O)CCCN2CCC(OC(c3ccccc3)c3ccccc3)CC2)cc1
active: Potency ([2]; parasite line A) 10 µM | Potency (3D7) 7.94 µM | Potency (7G8) 3.55 µM | Potency (AA1029) 10 µM | Potency (AS120) 6.31 µM | Potency (ATS189) 10 µM | Potency (ATS95) 8.91 µM
inactive: Potency [1] | outcome [3]

c1ccc2c(c1)CCCC2C1=NCCN1 (stereo not given)
inactive: Potency [4]

Cc1scc2c1N(C(=O)CN1CCN(C)CC1)c1ccccc1NC2=O
inactive: Potency [1] | outcome [3] | activity, negative = inhibition [2, 8] 0.0421% | activity, negative = inhibition [2, 9] 4.05% | Potency (3D7) | Potency (7G8) | Potency (AA1029) | Potency (AS120) | Potency (ATS189) | Potency (ATS95) | Potency (C2A)

CCNC(=O)N1CCN(CCCC(c2ccc(F)cc2)c2ccc(F)cc2)CC1
inactive: Potency [1] | outcome [3]
active: Potency ([2]; parasite line A) 1.12 µM | Potency ([2]; parasite line B) 1.26 µM | Potency (3D7) 7.08 µM | Potency (7G8) 2 µM | Potency (AA1029) 2.24 µM | Potency (AS120) 2.24 µM | Potency (ATS189) 1.12 µM | Potency (ATS95) 2.24 µM | Potency (C2A) 1.41 µM

CCCCOCCOCCOCc1cc2c(cc1CCC)OCO2
inactive: Potency [4] | activity, negative = inhibition [2, 8] 4.14% | activity, negative = inhibition [2, 9] 5.71% | Potency (3D7) | Potency (7G8) | Potency (AA1029) | Potency (AS120) | Potency (ATS189) | Potency (ATS95) | Potency (C2A)

CCCN(CCC)C(=O)C(CCC(=O)O)NC(=O)c1ccccc1 (stereo not given)
0.925: Z-AUC ([7]; measured here: PEO4 Z-AUC)
inactive: Potency [1] | outcome [3] | Z-AUC [7] 0.987
0.633: Z-AUC [7, 10]

CC(C)COCC(CN(Cc1ccccc1)c1ccccc1)N1CCCC1 (stereo not given)
inactive: Potency [1] | outcome [3] | Z-AUC [7] 1.09 | Potency (3D7) | Potency (ATS189) | Potency (C2A)
0.389: Z-AUC ([7]; measured here: PEO4 Z-AUC)
0.789: Z-AUC [7, 10]

CCN(CC)CCOCCOC(=O)C1(c2ccccc2)CCCC1
inactive: Potency (AA1029)
active: Potency (7G8) 1.78 µM | Potency (AS120) 12.6 µM | Potency (ATS189) 7.08 µM | Potency (ATS95) 11.2 µM

Reference: PubChem BioAssay (NCATS)
